Key:
[1] = tested on: Human papillomavirus type 1a protein E7 (residues 44-93); assay: small molecules binding HPV E7 44-93 – biochemical, small-molecule microarray, residues 44-93, 635 nm fluorescence, primary screen (AID 1108); conditions: fluorescence 635 nm, higher = more signal;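 further: E7 fragment applied at 1 µg/mL in TBST for 1 h at 4 C; score combines spot fluorescence with its signal to noise ratio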
[2] = hepatitis C replication reporter changes, two-sided – Huh7 cells, luciferase reporter, HCV replication inhibitor project, primary screen (AID 1109); conditions: Huh7 HCV replicon luciferase reporter, 48 h; higher = more signal;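 further: huh7 hepatoma cells harbouring a luciferase neomycin HCV replicon reporter; luciferase luminescence as measure of HCV replicon replication; test concentration not given here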
[3] = biological target: Left-right determination factor 2 (Homo sapiens) (UniProt O00292); assay: small molecules binding LEFTY2 protein – biochemical, small-molecule microarray, 635 nm fluorescence scan, primary screen (AID 1110); conditions: higher = more signal
[4] = biological target: Calmodulin-1 (Homo sapiens) (UniProt P0DP23); assay: small molecules binding calmodulin-1 with EGTA – biochemical, small-molecule microarray, Cy5-labelled CALM1, profiling panel (AID 1111); conditions: Cy5-CALM1 binding fluorescence, higher = more signal;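 further: labelled calmodulin applied in Tris saline Tween buffer holding calcium plus EGTA and DTT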
[5] = biological target: Calmodulin-1 (Homo sapiens) (UniProt P0DP23); assay: small molecules binding Ca-loaded calmodulin-1 – biochemical, small-molecule microarray, Cy5-labelled CALM1, plus calcium, artefact control for SMM control-protein annotation, profiling panel (AID 1112); conditions: Cy5-CALM1 binding fluorescence, higher = more signal;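 further: score merges spot fluorescence with signal to noise from triplicate slides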
[6] = probe aWnt5a binding to arrayed compounds – biochemical, biotinylated probe, 635/667 nm fluorescence, primary screen (AID 1113); conditions: small-molecule microarray, higher = more signal;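 further: score merges 667 nm fluorescence intensity with signal-to-noise per printed feature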
[7] = probe aShh binding to arrayed compounds – biochemical, biotinylated probe, 635/667 nm fluorescence, primary screen (AID 1114); conditions: small-molecule microarray, higher = more signal;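 further: probe is biotin-labelled aShh protein from a stem cell growth factor screen; measures binding of labelled protein to compounds printed on the slide; score merges feature fluorescence at 667 nm with signal-to-noise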
[8] = probe aNog binding to arrayed compounds – biochemical, biotinylated probe, 635/667 nm fluorescence, primary screen (AID 1115); conditions: small-molecule microarray, higher = more signal;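 further: probe is biotinylated aNog protein used at 0.15 µg/mL for 1 h at 4 C; z-score combines 667 nm fluorescence of each spot with its signal to noise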
[9] = biological target: Torsin-1A-interacting protein 1 (Homo sapiens) (UniProt Q5JTV8); assay: compound microarray binding of lysate hLAP1 – cell lysate, small-molecule microarray, COS7 lysate, 635/667 nm fluorescence, primary screen (AID 1116); conditions: 635 nm fluorescence, higher = more signal
[10] = biological target: Alpha-bungarotoxin (Bungarus multicinctus) (UniProt P60615); assay: compounds binding labelled alpha-BTX control protein – biochemical, small-molecule microarray, Alexa647 label, 635/667 nm fluorescence, artefact control for SMM control protein annotation, profiling panel (AID 1117); conditions: alpha-BTX-A647 binding fluorescence, higher = more signal
Sequence of Alpha-bungarotoxin (Bungarus multicinctus) (P60615 whole entry, looked up): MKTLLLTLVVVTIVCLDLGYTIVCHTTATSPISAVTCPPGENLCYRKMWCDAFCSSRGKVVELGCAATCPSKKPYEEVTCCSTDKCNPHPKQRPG

Sequence of Left-right determination factor 2 (Homo sapiens) (O00292 whole entry, looked up): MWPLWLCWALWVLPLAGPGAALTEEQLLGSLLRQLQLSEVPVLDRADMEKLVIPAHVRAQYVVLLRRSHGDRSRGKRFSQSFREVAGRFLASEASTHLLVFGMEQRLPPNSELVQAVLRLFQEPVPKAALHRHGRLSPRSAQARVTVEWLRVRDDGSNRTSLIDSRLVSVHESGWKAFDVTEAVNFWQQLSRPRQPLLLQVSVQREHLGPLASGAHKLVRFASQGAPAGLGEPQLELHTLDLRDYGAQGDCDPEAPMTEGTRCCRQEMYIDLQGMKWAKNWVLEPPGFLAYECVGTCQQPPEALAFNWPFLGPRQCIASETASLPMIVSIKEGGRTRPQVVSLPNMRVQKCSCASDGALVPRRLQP
Sequence of Torsin-1A-interacting protein 1 (Homo sapiens) (Q5JTV8 whole entry, looked up): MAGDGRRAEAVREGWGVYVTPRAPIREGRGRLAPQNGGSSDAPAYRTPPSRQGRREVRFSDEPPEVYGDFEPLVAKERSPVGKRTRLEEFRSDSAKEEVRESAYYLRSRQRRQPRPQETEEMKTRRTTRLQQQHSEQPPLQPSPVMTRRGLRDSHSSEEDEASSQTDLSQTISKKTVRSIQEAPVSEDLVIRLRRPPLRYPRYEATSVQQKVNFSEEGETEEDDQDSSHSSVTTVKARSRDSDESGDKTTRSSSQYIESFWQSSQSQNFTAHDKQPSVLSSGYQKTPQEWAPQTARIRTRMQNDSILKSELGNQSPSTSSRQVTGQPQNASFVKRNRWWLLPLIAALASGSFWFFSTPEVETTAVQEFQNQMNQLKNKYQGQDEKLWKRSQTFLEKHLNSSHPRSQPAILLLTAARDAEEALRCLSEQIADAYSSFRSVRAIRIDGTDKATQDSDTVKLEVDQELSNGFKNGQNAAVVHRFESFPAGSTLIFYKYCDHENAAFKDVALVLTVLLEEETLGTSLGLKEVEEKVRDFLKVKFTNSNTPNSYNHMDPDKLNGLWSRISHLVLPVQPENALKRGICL

Row | SMILES | composite z-score [1] | z-score [2] | composite z-score [3] | composite z-score [4] | composite z-score [5] | composite z-score [6] | composite z-score [7] | composite z-score [8] | composite z-score [9] | composite z-score [10]
1 | COCCCNC(=O)[C@@]1(Sc2ccc(C)cc2)CC(=O)N(Cc2ccccc2Cl)[C@@H]1c1ccc(CO)cc1 | 1.36 | -1.75 | 0.585 | 0.532 | -0.184 | 0.0706 | 0.275 | -0.205 | 0.566 | 1.25
2 | COCC(=C=CC[C@@H](O)c1ccc(OCCO)cc1)C[C@@H](O)c1ccccn1 | 0.518 | -1.24 | 0.33 | -0.336 | -0.125 | 0.0173 | 0.227 | -0.0184 | 0.407 | 0.338
3 | CCCCCCc1nc(-c2ccc(-c3ccc(Cl)c(Cl)c3)o2)cc2c1[Si](C(C)C)(C(C)C)O[C@H]2c1ccccc1 | -0.545 | -0.674 | -0.0324 | -0.365 | 0.077 | -0.264 | 0.0723 | -0.141 | -0.741 | 0.622
4 | CC(C)NC(=O)[C@@]1(Cc2ccccc2I)c2ccccc2C(=O)N(Cc2ccccc2Cl)[C@H]1c1ccc(CO)cc1 | 1.37 | -1.97 | 0.45 | 0.789 | -0.129 | 0.0077 | 0.0062 | 0.0139 | 0.795 | 1.28
5 | CCC(CC)C(O)C1C=CC2C(=O)N(c3ccccc3)C(=O)C2N1Nc1ccccc1 (stereo not given) | 1.29 | 0.372 | 0.0874 | 1.58 | 0.415 | 0.216 | -0.16 | 2.01 | 0.671 | 1.02
6 | COc1ccc([Si](C)(C)[C@@H]2[C@@H](CCn3cc([C@H](O)c4ccccc4)nn3)O[C@]3(C(=O)N(Cc4cccc(N5CCC5=O)c4)c4ccccc43)[C@H]2C)cc1 | -0.206 | -2.78 | 0.187 | -0.15 | -0.263 | -0.0919 | -0.0035 | -0.0211 | 0.392 | 0.0808
7 | COC(=O)[C@@]1(Cc2ccc(F)cc2)[C@H]2c3cc(C(=O)N(C)C)n(Cc4ccc(C)o4)c3C[C@H]2CN1C(=O)c1ccccc1 | -0.0043 | -0.8 | -1.14 | 1.81 | -0.969 | 0.749 | 1.85 | 3.48 | 5.2 | -1.73
8 | COC(=O)[C@]1(CCC(=O)OC(C)(C)C)N=C(c2ccc(OCCCO)cc2)O[C@@H]1c1ccccc1 | 0.529 | -2.73 | -1.45 | -0.221 | 0.271 | -0.0405 | 0.04 | 1.24 | 1.79 | 1.29
9 | COc1ccc([Si](C)(C)[C@@H]2[C@@H](CC(=O)N3CCC[C@H]3CO)O[C@]3(C(=O)N(Cc4cccc(I)c4)c4ccccc43)[C@H]2C)cc1 | 1.32 | -2.72 | 1.39 | 0.374 | 0.935 | 0.116 | -0.138 | -0.0173 | 1.62 | 0.181
10 | CN1C(=O)C2C=CC(C(O)c3ccc(F)cc3)N(N(c3ccccc3)c3ccccc3)C2C1=O (stereo not given) | 1.11 | -0.0952 | -0.698 | 0.49 | -0.235 | -0.0236 | -0.152 | -0.55 | 0.154 | 0.633
11 | N#Cc1ccc(C(O)C2C=CC3C(=O)N(c4ccccc4)C(=O)C3N2Nc2ccccc2F)cc1 (stereo not given) | 1.29 | -0.494 | 0.262 | 0.123 | -0.564 | 0.0037 | -0.218 | -0.376 | 0.0448 | 0.175
12 | COc1ccc(C(=O)Nc2ccc(CN3C(=O)[C@]4(O[C@H](CC(=O)N5CCC[C@H]5CO)[C@@H]([Si](C)(C)c5ccc(OC)cc5)[C@@H]4C)c4ccccc43)cc2)cc1 | 1.4 | -3.86 | 0.471 | 0.453 | -0.171 | -0.0445 | 0.0639 | 0.116 | 1.08 | 0.748
13 | COc1ccc([Si](C)(C)[C@H]2[C@H](CCO)O[C@@]3(C(=O)N(Cc4ccccc4)c4ccc(N5CCCCC5=O)cc43)[C@@H]2C)cc1 | 0.668 | -5.03 | -0.161 | 0.674 | 0.167 | -0.0685 | -0.156 | -0.135 | 0.652 | 0.883
14 | CCOc1ccc(N2C(=O)CSC2c2cccc([N+](=O)[O-])c2)cc1 (stereo not given) | 1.35 | -0.343 | 0.216 | 0.847 | 0.615 | -0.0383 | 0.0796 | -0.194 | 0.143 | 1.5
15 | CC(C)=CCCC(C)=CC(O)C1C=CC2C(=O)N(c3ccccc3)C(=O)C2N1Nc1ccc(C(C)C)cc1 (stereo not given) | 1.45 | -0.0821 | -0.0675 | 0.943 | 0.415 | 0.163 | 0.0839 | 1.6 | 0.203 | 0.925
16 | O=C1[C@H]2C=C(Br)[C@H](C[C@@H]2OCCCCCCO)[C@@]12CO2 | -1.01 | -3.2 | -0.057 | -0.714 | -1.44 | -0.006 | -0.106 | -0.234 | 0.0589 | -1.17
17 | COc1cc(OC)c(C(O)C2C=CC3C(=O)NC(=O)C3N2Nc2ccccn2)cc1Br (stereo not given) | 0.19 | 0.742 | 0.586 | 0.0037 | -0.107 | -0.0684 | -0.0769 | -0.461 | 1.17 | 0.484
18 | CCCC(=O)N(CCc1c[nH]c2ccccc12)[C@@H]1CC(C(=O)NCCO)=C[C@H](Oc2c(I)cc(CO)cc2OC)[C@H]1O | 0.434 | 0.354 | 0.362 | -0.0781 | -0.36 | -0.129 | -0.221 | -0.234 | 0.0957 | -0.0162

Source: PubChem BioAssay
